# The supplement of paper PMC11732987, “Enantioselective OTUD7B fragment discovery through chemoproteomics screening and high-throughput optimisation” (Communications Chemistry, 2025)
# Values without a mark were called inactive.
# Tests used:
# Test in all cases: log2 ratio of Biotin-Ahx-Ub-VS probe labelling (fragment/DMSO); higher = less target engagement (more negative = stronger competition), active = hit call of the paper (q ≤ 0.05, log2 ratio ≤ -1)
# Settings in all cases: compound concentration: 200 uM; treatment time: 3 h
# USP19 = biological target: T1, USP19 (UniProt O94966)
# T1 sequence (whole entry): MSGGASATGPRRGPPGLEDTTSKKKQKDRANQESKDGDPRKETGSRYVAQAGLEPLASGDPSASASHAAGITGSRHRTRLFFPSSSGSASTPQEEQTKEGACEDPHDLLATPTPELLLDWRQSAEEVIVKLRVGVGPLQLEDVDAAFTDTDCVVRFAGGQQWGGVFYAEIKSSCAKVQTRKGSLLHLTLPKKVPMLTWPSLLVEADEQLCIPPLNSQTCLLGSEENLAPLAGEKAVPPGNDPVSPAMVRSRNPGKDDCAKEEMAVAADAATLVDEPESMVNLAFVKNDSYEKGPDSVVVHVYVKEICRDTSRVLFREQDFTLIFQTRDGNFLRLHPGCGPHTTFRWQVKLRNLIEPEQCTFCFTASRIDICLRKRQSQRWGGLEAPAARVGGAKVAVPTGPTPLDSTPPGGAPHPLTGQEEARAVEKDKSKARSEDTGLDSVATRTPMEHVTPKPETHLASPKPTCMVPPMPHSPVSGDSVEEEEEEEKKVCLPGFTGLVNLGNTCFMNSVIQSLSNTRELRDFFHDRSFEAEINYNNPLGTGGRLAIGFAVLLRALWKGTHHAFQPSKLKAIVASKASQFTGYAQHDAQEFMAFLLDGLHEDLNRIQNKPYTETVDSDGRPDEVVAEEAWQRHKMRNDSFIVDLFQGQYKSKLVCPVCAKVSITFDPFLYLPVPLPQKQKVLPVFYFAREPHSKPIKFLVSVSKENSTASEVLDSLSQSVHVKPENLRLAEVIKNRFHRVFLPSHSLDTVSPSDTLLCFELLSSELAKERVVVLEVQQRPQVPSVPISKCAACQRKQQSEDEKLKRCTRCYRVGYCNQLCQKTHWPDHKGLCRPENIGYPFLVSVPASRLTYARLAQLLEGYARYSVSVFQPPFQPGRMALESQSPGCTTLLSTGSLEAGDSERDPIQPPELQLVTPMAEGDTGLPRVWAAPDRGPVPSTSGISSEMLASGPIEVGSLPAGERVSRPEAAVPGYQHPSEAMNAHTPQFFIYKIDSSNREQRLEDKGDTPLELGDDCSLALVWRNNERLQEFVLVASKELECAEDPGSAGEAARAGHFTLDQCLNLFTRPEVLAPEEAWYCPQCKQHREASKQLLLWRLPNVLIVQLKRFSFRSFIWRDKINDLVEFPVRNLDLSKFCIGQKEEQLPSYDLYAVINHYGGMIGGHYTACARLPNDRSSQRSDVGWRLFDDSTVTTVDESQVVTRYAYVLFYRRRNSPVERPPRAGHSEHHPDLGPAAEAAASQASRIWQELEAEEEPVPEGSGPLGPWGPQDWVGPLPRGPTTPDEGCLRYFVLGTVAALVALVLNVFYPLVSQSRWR
# Procedure, shortened: (§1)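 HEK293T lysate, 495 µg per sample in Tris/CHAPS/IGEPAL buffer with protease inhibitors, was treated in triplicate with fragment at 200 µM or vehicle for 3 h and then with Biotin-Ahx-Ub-VS at 0.5 µM final for 1 h. Labelled DUBs were NeutrAvidin-enriched, digested with LysC and trypsin, and run by diaPASEF LC-MS/MS. Spectronaut label-free quantities were global-median-normalised, and values are average log2 fragment/vehicle ratios by unpaired t-test on proteins with ≥2 unique peptides.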
# USP22 = biological target: T2, USP22 (UniProt Q9UPT9)
# T2 sequence (whole entry): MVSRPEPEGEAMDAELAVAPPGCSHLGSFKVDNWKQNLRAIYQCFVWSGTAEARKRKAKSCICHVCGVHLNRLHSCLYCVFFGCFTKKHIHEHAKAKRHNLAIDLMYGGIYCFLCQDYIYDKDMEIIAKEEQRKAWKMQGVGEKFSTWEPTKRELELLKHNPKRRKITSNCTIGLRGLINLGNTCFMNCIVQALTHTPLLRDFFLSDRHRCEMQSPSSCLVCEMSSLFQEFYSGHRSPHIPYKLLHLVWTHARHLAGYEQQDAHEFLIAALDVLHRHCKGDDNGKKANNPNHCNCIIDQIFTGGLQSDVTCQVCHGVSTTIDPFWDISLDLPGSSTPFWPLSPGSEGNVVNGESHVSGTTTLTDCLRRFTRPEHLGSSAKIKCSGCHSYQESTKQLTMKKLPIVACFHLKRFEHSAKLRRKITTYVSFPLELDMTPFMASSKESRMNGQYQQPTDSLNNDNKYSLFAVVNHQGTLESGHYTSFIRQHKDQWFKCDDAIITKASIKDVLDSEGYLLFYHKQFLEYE
# Procedure, shortened: as §1
# USP24 = USP24 (UniProt Q9UPU5)
# Sequence of USP24 (Q9UPU5 whole entry): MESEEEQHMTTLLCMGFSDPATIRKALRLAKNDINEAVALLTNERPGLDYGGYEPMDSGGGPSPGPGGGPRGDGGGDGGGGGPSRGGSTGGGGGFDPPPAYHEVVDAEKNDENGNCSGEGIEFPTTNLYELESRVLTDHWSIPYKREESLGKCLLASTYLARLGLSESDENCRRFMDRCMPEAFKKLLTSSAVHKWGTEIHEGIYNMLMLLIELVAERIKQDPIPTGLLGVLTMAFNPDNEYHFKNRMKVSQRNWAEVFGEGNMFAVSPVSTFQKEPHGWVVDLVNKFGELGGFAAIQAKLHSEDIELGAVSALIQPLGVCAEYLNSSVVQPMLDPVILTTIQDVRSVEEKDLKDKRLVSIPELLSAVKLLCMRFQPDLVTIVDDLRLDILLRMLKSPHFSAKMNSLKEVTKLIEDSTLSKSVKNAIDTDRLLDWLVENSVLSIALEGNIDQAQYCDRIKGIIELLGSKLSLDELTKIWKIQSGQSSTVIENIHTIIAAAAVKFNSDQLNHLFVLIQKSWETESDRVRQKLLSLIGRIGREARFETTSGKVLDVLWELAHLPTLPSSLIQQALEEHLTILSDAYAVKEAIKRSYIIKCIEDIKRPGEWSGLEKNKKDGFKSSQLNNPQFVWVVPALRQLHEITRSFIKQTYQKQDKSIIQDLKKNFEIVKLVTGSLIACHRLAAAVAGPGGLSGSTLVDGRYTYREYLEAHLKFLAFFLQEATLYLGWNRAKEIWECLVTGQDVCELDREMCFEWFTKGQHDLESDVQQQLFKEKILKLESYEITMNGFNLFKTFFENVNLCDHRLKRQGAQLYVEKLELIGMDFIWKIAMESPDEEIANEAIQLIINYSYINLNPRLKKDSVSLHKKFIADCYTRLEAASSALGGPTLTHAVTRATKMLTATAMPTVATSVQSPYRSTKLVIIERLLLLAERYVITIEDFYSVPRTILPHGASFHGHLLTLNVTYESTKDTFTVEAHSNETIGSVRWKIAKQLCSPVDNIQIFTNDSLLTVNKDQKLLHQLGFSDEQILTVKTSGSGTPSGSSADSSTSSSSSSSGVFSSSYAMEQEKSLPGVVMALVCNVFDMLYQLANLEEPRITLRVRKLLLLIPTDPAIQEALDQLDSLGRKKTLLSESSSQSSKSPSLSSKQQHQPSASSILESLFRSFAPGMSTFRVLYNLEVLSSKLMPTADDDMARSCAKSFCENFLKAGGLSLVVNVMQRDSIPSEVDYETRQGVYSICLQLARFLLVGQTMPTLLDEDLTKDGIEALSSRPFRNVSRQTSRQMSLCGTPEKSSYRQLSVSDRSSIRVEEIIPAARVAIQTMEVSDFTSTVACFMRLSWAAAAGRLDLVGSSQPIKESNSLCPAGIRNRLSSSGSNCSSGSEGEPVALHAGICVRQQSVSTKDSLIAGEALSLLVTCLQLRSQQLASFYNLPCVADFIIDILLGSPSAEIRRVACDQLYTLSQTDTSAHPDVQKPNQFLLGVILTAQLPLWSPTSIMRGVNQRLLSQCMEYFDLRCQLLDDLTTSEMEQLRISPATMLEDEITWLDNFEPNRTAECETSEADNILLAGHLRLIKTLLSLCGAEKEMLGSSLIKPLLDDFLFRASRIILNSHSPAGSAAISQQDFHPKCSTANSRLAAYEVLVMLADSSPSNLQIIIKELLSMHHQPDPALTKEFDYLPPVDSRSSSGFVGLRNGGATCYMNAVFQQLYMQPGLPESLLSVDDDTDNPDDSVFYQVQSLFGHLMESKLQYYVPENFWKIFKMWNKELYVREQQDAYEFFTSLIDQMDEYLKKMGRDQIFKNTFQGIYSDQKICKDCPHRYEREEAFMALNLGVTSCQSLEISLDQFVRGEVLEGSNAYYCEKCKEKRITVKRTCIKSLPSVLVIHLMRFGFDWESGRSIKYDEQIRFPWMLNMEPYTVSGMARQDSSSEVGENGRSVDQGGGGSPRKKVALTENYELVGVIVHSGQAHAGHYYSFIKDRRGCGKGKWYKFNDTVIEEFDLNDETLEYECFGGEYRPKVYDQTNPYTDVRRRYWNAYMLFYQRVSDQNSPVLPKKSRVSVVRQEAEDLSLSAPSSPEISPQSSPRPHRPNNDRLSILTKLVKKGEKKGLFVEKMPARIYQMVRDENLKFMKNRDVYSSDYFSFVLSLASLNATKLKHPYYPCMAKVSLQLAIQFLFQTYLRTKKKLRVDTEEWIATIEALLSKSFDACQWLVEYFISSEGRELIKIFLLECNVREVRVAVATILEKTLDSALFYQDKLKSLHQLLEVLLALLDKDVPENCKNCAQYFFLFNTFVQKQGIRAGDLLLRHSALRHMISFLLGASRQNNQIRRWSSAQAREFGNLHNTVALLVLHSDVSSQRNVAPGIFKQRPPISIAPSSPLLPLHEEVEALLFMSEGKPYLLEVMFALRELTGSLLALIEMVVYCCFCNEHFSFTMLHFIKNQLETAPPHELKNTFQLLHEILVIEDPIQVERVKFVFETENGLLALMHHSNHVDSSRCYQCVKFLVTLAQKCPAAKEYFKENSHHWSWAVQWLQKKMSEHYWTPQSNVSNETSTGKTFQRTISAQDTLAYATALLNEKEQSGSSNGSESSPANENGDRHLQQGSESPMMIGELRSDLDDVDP
# Procedure, shortened: as §1
# USP25 = biological target: T3, USP25 (UniProt Q9UHP3)
# T3 sequence (whole entry): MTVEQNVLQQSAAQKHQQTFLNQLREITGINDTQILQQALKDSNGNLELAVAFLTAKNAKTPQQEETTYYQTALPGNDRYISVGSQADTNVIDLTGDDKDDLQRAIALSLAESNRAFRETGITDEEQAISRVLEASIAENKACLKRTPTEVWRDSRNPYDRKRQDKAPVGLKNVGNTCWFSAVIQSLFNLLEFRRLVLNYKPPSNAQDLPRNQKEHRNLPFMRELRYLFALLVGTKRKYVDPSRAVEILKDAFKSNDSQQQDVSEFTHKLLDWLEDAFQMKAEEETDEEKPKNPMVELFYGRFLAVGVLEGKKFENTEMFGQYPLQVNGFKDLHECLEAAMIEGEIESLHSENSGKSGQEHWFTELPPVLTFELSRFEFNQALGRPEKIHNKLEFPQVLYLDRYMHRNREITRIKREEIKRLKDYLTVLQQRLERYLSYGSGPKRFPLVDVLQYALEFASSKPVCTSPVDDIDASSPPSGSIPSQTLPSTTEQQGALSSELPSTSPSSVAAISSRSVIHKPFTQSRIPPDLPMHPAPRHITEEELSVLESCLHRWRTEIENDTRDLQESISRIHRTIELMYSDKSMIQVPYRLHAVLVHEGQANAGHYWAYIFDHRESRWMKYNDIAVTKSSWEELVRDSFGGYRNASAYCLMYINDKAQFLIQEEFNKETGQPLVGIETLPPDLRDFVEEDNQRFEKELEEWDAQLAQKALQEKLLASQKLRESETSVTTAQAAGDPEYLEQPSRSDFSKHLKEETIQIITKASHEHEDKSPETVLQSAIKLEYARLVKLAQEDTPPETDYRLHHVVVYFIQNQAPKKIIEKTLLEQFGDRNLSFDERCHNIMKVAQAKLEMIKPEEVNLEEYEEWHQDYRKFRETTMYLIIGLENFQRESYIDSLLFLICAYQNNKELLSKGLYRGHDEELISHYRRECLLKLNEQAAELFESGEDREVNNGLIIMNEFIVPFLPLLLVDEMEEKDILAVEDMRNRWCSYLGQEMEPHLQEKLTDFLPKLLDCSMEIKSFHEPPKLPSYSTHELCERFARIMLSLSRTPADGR
# Procedure, shortened: as §1
# USP28 = biological target: T4, USP28 (UniProt Q96RU2)
# T4 sequence (whole entry): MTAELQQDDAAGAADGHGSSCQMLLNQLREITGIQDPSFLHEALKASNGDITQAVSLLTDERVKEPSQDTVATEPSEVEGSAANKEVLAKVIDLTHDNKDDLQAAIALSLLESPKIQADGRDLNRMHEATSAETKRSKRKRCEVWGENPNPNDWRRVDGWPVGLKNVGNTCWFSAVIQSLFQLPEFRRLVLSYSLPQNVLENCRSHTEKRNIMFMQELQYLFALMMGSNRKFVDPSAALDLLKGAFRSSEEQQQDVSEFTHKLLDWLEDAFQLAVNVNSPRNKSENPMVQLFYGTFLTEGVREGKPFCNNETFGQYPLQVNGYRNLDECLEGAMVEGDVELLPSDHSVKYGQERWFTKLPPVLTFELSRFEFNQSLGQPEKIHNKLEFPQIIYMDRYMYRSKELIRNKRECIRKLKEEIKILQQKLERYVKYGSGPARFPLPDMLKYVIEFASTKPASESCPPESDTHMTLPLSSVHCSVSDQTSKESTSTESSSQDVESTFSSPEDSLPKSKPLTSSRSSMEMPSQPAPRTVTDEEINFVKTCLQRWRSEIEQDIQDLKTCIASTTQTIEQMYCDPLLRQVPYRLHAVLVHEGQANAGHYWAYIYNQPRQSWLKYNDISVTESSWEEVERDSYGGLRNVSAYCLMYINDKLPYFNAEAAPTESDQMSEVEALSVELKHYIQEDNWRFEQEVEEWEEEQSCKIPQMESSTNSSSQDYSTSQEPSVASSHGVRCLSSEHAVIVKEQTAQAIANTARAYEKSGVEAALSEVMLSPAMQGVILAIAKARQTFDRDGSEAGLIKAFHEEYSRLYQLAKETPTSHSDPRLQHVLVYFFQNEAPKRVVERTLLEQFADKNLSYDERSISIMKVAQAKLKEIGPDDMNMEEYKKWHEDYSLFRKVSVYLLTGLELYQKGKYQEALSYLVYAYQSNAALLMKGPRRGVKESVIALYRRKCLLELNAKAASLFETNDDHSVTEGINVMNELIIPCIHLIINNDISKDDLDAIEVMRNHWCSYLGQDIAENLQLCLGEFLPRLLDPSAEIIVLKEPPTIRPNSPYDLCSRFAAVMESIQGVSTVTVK
# Procedure, shortened: as §1
structure (smiles),measurement,setting,value
O=C(CCl)N1CCc2nc[nH]c2C1c1ccc(Cl)cc1 (stereo not given),log2 ratio of Biotin-Ahx-Ub-VS probe labelling,USP19,-0.509
same,log2 ratio of Biotin-Ahx-Ub-VS probe labelling,USP22,0.00421
same,log2 ratio of Biotin-Ahx-Ub-VS probe labelling,USP24,-1.47 (active)
same,log2 ratio of Biotin-Ahx-Ub-VS probe labelling,USP25,-0.591
same,log2 ratio of Biotin-Ahx-Ub-VS probe labelling,USP28,-0.738
